Measurements as given in PubChem BioAssay.
The source made the active and inactive calls.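 How the source made its calls, unless noted: active means inhibition above 20% together with a positive visual image hit; inconclusive means visual image hit but inhibition not above 20%; inactive means no visual image hit.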

Legend:
[1] = inhibitors of TNFa-induced NFkB p65 translocation, primary screen, imaging, HUVEC, MLSMR starter and 10KST1 sets (AID 438); conditions: HUVEC TNFa-induced p65 nuclear translocation; cell count: measured here: nuclei count (cytotoxicity indicator), at 2.08 µM; inhibition: at 2 µM, stronger effect = higher value, 0% TNFa-plus-vehicle, 100% no-TNFa wells;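 further: compound added about 3h40 before a 20 min TNFalpha stimulation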;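 on inhibition: signal is the nuclear over cytoplasmic p65 intensity ratio per well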
[2] = reduction of polyQ htt aggregates in cells – imaging, exon1htt(103Q)mCFP cells, high-content imaging, primary screen (AID 483;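 active means visual image review flags a hit and inhibition of aggregation exceeds 20%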;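 further: compound exposure lasted 3 days before fixation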;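 on nuclei count: percent of the per-plate median nuclei count of sample wells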); conditions: exon1htt(103Q)mCFP cell line, aggregate imaging, at 2 µM; inhibition of aggregation: stronger effect = higher value; nuclei count: measured here: cell count, toxicity
[3] = endothelial E-selectin expression blockers – imaging, HUVEC, immunofluorescence, MLSMR starter and 10KST1 sets, primary screen (AID 487;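 active means visually confirmed hit in the image check and inhibition above 20%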;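 on inhibition: signal is fraction of cell area covered by stained E-selectin grains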;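 on nuclei count: 100% = median nuclei count of all wells on the same plate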); conditions: HUVEC TNFalpha-induced E-selectin immunofluorescence imaging, at 2 µM; inhibition: stronger effect = higher value; nuclei count: measured here: cell number, toxicity
[4] = target: Voltage-gated potassium channel subunit beta-2 (Rattus norvegicus) (UniProt P62483); assay: inhibitors of rat Kvbeta2 reductase activity – biochemical, NADPH fluorescence, primary screen (AID 622;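 active means fluorescence slope higher than the sample average by over 3 SD, cut at about -0.22 in these data, passing the limit was not always enough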;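 further: slope of raw intensity against log time taken from 70 to 1610 s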); conditions: recombinant KvBeta, 4-cyanobenzaldehyde reduction, at 10 µM, stronger effect = higher value
[5] = target: Voltage-gated potassium channel subunit beta-2 (Rattus norvegicus) (UniProt P62483); assay: enhancers of rat Kvbeta2 NADPH turnover – biochemical, NADPH fluorescence, primary screen (AID 623;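 active means NADPH fluorescence slope more negative than the mean of all samples by about 3 SD, 99.7% confidence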;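 further: fluorescence intensity change per second fitted from 20 to 320 s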); conditions: Recombinant KvBeta, NADPH fluorescence decrease slope, 10 min; at 10 µM; stronger effect = lower value
[6] = target: Alpha-2C adrenergic receptor (Homo sapiens) (UniProt P18825); assay: compounds altering alpha2C-coupled GIRK flux – cell-based, HEK293 alpha2C/GIRK1/2, thallium flux, primary screen (AID 624;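 active means fluorescence slope after compound addition differing from the mean of all screened samples at 99.7% confidence, in either direction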;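 further: slope of fluorescence ratio to pre-addition baseline per second over 15 to 24 s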); conditions: thallium flux BTC fluorescence, at 10 µM, actives lie on both sides
[7] = blockers of RIG-like receptor reporter activation – cell-based, Sendai virus stimulus, luciferase, 10K MLSCN set, TLR/RLR signaling modifier project, primary screen (AID 602276;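 active means inhibition at or above 50% at 10 µM; inactive means inhibition below 50%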;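 further: firefly luciferase from ISG56 promoter only with Renilla not read in this screen; 0% = Sendai virus plus DMSO and 100% = medium plus DMSO without virus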); conditions: HEK293 RL24 IRF3 luciferase reporter, at 10 µM, stronger effect = higher value
[8] = TLR3 IRF3 reporter activation blockers – cell-based, poly I:C stimulus, luciferase, 10K MLSCN set, primary screen (AID 602277;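 active means inhibition of the reporter signal at or above 50%; inactive means inhibition below 50%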); conditions: HEK293-TLR3 RL24 IRF3 luciferase reporter, at 10 µM, stronger effect = higher value

Chain of Voltage-gated potassium channel subunit beta-2 (Rattus norvegicus) (P62483 whole entry, looked up): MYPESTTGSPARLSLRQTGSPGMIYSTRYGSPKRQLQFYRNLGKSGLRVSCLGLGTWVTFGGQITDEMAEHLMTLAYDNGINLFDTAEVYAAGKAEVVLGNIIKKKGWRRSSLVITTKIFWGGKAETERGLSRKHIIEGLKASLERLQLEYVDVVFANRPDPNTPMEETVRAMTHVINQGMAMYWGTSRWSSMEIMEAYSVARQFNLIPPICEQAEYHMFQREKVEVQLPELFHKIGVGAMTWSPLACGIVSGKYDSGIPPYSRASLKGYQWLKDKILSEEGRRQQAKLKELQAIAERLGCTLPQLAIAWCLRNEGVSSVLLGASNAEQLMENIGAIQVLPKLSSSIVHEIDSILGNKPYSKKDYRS
Chain of Alpha-2C adrenergic receptor (Homo sapiens) (P18825 whole entry, looked up): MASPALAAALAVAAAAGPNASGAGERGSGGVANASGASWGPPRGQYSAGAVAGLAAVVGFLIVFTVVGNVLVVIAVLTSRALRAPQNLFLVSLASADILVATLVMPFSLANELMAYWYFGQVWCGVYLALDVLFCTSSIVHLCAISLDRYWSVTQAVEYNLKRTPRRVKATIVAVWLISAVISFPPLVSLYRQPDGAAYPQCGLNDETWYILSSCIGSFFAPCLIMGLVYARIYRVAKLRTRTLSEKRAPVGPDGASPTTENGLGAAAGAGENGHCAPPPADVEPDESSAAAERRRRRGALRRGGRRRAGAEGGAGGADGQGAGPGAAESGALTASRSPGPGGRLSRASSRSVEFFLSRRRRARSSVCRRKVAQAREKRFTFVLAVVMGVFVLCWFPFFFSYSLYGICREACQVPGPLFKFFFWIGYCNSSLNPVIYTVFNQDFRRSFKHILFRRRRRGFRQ

In the case of `CCOC(=O)N1CCC(NC(=O)c2cc(C(=O)NC3CCCC3)ccc2CO)CC1`, the cell count [1] is reported as 467, the inhibition [1] is reported as 0.8% (inactive) and the inhibition of aggregation [2] is reported as 14.4% (inactive). For the same molecule, the nuclei count [2] was 58.4%, the inhibition [3] was -14.1% (inactive) and the nuclei count [3] was 106%. For the same molecule, the fluorescence slope [4] was -0.535 (inactive), the NADPH fluorescence slope [5] was -5.1e-05 (inactive) and the slope [6] was 0.00598 (inactive). For the same molecule, the inhibition [7] was 11.2% (inactive) and the inhibition [8] was 32% (inactive).
With `CCCCCn1c(N2CCN(Cc3ccccc3)CC2)nc2c1c(=O)[nH]c(=O)n2C` the cell count [1] was 675, the inhibition [1] was 1.9% (inactive) and the inhibition of aggregation [2] was -11.5% (inactive). For the same molecule, the nuclei count [2] was 101%, the inhibition [3] was -13.6% (inactive) and the nuclei count [3] was 107%. For the same molecule, the fluorescence slope [4] was -0.625 (inactive), the NADPH fluorescence slope [5] was -2.8e-05 (inactive) and the slope [6] was 0.0038 (inactive). The inhibition [7] was 14.2% (inactive) and the inhibition [8] was 16.8% (inactive).
With `CCN(c1cccc(C(F)(F)F)c1)S(=O)(=O)c1ccc2c(c1)CCN2C(=O)C1CC1` the cell count [1] was 495, the inhibition [1] was 2.7% (inactive) and the inhibition of aggregation [2] was 3.1% (inactive). The nuclei count [2] was 97.3%, the inhibition [3] was -51.5% (inactive) and the nuclei count [3] was 104%. The fluorescence slope [4] was -0.405 (inactive), the NADPH fluorescence slope [5] was -4.7e-05 (inactive) and the slope [6] was 0.00287 (inactive). For the same molecule, the inhibition [7] was -11.8% (inactive) and the inhibition [8] was -25.9% (inactive).
In the case of `Cn1cccc1Cc1nnc(SCC(=O)NCc2ccc(F)cc2)n1-c1ccc(F)cc1`, the cell count [1] is reported as 767, the inhibition [1] is reported as -7.4% (inactive) and the inhibition of aggregation [2] is reported as 20% (inactive). The nuclei count [2] was 139%, the inhibition [3] was -56.2% (inactive) and the nuclei count [3] was 116%. For the same molecule, the fluorescence slope [4] was -0.579 (inactive), the NADPH fluorescence slope [5] was 8.6e-06 (inactive) and the slope [6] was 0.00663 (inactive). For the same molecule, the inhibition [7] was -4.39% (inactive) and the inhibition [8] was 9.66% (inactive).
In the case of `CCOC(=O)N1CCN(c2c(N3CCN(c4ccccn4)CC3)c(=O)c2=O)CC1`, the cell count [1] is reported as 555, the inhibition [1] is reported as 3.4% (inactive) and the inhibition of aggregation [2] is reported as 25.3% (inactive). The nuclei count [2] was 76.1%, the inhibition [3] was -24.6% (inactive) and the nuclei count [3] was 119%. The fluorescence slope [4] was -0.506 (inactive), the NADPH fluorescence slope [5] was -5.8e-06 (inactive) and the slope [6] was 0.00633 (inactive). The inhibition [7] was 9.82% (inactive) and the inhibition [8] was 16.3% (inactive).
With `O=C(c1cc(C2CC2)on1)N1CCN(C(c2ccccc2)c2ccccc2)CC1` the cell count [1] was 731, the inhibition [1] was -3.5% (inactive) and the inhibition of aggregation [2] was 25% (inactive). The nuclei count [2] was 82%, the inhibition [3] was -61% (inactive) and the nuclei count [3] was 89.3%. For the same molecule, the fluorescence slope [4] was -0.573 (inactive), the NADPH fluorescence slope [5] was -7.4e-06 (inactive) and the slope [6] was 0.00569 (inactive). For the same molecule, the inhibition [7] was 7.04% (inactive) and the inhibition [8] was 35.9% (inactive).
In the case of `O=C(Nc1nnc(CCN2CCCCC2)s1)C1CCCCC1`, the cell count [1] is reported as 455, the inhibition [1] is reported as -11.2% (inactive) and the inhibition of aggregation [2] is reported as 7% (inactive). The nuclei count [2] was 113%, the inhibition [3] was -31.8% (inactive) and the nuclei count [3] was 102%. For the same molecule, the fluorescence slope [4] was -0.411 (inactive), the NADPH fluorescence slope [5] was -6e-05 (inactive) and the slope [6] was 0.00451 (inactive). For the same molecule, the inhibition [7] was 15.1% (inactive) and the inhibition [8] was 16.5% (inactive).
With `Cc1cc(C)nc(SC2=CS(=O)(=O)c3ccccc32)n1` the cell count [1] was 409, the inhibition [1] was 4.2% (inactive) and the inhibition of aggregation [2] was -0.8% (inactive). For the same molecule, the nuclei count [2] was 107%, the inhibition [3] was -15.3% (inactive) and the nuclei count [3] was 95.9%. For the same molecule, the fluorescence slope [4] was -0.358 (inactive), the NADPH fluorescence slope [5] was 3.3e-05 (inactive) and the slope [6] was 0.00592 (inactive). For the same molecule, the inhibition [7] was 9.85% (inactive) and the inhibition [8] was -5.16% (inactive).
In the case of `CCc1c(C)nc2ncnn2c1N1CCC(C(=O)NCc2cccc(OC)c2)CC1`, the cell count [1] is reported as 716, the inhibition [1] is reported as -5.5% (inactive) and the inhibition of aggregation [2] is reported as -13.4% (inactive). For the same molecule, the nuclei count [2] was 66%, the inhibition [3] was -34.8% (inactive) and the nuclei count [3] was 116%. The fluorescence slope [4] was -0.499 (inactive), the NADPH fluorescence slope [5] was -4.5e-05 (inactive) and the slope [6] was 0.00565 (inactive). For the same molecule, the inhibition [7] was 5.24% (inactive) and the inhibition [8] was 1.67% (inactive).
